In article PMC7819943, “Rice protein-binding microarrays: a tool to detect cis-acting elements near promoter regions in rice”:
The full ranking holds about 39,000 sequences; the median of “fluorescence intensity (a.u.)” is about 4,300, and the highest 2% start at about 39,000. This is one part of a sample in which the highest values are shown more often than they occur.

target: T1, OsSMF1 (Oryza sativa, UniProt Q6ZLB0 1-436); experiment: protein-binding microarray (RPBM); PBS, 2% BSA, 51.3 ng/ul salmon testes DNA, 50 uM zinc acetate, 200 nM TF, 25 C, 1 h; high values mean tight binding; conditions: protein: recombinant; tags: N-terminal polyhistidine and DsRed monomer fusion (pET32a); chain copies: 2; label: CyDye5-dUTP incorporated in the synthesized complementary strand; 3' TTTTT single-stranded linker to array surface; dsDNA, one strand shown
T1 sequence: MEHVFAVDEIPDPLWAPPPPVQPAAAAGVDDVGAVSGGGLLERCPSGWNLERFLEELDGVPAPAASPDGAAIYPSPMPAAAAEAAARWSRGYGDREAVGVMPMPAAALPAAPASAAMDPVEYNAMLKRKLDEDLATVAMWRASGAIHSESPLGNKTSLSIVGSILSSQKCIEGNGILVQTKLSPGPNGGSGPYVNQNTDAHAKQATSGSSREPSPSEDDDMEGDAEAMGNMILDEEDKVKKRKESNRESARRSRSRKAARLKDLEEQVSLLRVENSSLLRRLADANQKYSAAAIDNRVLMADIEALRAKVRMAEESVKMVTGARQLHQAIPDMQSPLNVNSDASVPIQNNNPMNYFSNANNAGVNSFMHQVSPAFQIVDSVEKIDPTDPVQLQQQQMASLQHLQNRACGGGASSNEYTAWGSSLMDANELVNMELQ
How it was run: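 Ni–NTA purification followed expression in E. coli BL21-CodonPlus of transcription factors fused N-terminally to a polyhistidine tag and DsRed. At 200 nM in PBS with 2% BSA, salmon testes DNA and 50 µM zinc acetate, the protein was incubated for 1 h at 25 °C with a custom Agilent array that had been primer-extended with Cy5-dUTP and blocked with 2% BSA. After washing, the array was read on an Axon 4000B scanner. The binding signal is per-feature fluorescence intensity in arbitrary units.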

Sequence	binding signal
GTGCATAAATTTATTAAAATAGAAAATTAATGCAGTGCCACGGAGTCACCTAGTGCAG	4660 fluorescence intensity (a.u.)
TACTTAGCTAGCTAATCGCGTTGCTCTTTCTCGTACTATACGGAGTCACCTAGTGCAG	20400 fluorescence intensity (a.u.)
GATCGAGCGGCAGGCCAGCAGTAACCTGGCCGAGAAGTTGCGGAGTCACCTAGTGCAG	64500 fluorescence intensity (a.u.)
ACGATATGACGGAAAAGTTGGAAGTTTGTGTGTAGAAAAGCGGAGTCACCTAGTGCAG	3140 fluorescence intensity (a.u.)
ACTTTCTTGAATTTAATGCGTGACTCTCCATTCGTCCACACGGAGTCACCTAGTGCAG	3620 fluorescence intensity (a.u.)
CTCCGCCGCTGGCCGCCTTGCCTGCTTGAGAGGAGGAGAGCGGAGTCACCTAGTGCAG	26800 fluorescence intensity (a.u.)
GAGAGTCGCCTTGTCAACATATGGCAGATGCAGCTGGTGCCGGAGTCACCTAGTGCAG	61100 fluorescence intensity (a.u.)
GCCACGGTCTCGTTGTGATGTTGTGATATTAGGTTCACTGCGGAGTCACCTAGTGCAG	46600 fluorescence intensity (a.u.)
CTAATGCCACGTAAGTGCCACGTGGCATGAAAACCGGGTTCGGAGTCACCTAGTGCAG	46300 fluorescence intensity (a.u.)
GATGTTCAGATGTACAACAGTAATTTGATTGCATCGGCTTCGGAGTCACCTAGTGCAG	3270 fluorescence intensity (a.u.)
ACGAATTTATTAAGCCTAATTAATCCGTTATTAGCAAATGCGGAGTCACCTAGTGCAG	6210 fluorescence intensity (a.u.)
TCACGCGTAGCTTCGCCGCTACGTGGCCTCGCGCACGTTACGGAGTCACCTAGTGCAG	5500 fluorescence intensity (a.u.)
CCGGAAAATCTATCTGTGCTTATAAATAGCCATTATCCAACGGAGTCACCTAGTGCAG	57400 fluorescence intensity (a.u.)
TCCTCCTCGTCGTCATCTCCAACTCCCTCCCGCTCCCTTCCGGAGTCACCTAGTGCAG	5660 fluorescence intensity (a.u.)
CGCTCTGCCGTCCGGCTCTCCGCGCGATGCTACGTGGCCGCGGAGTCACCTAGTGCAG	5480 fluorescence intensity (a.u.)
AAATAATGTGGCCGGACGGGCGGTAGGGTCCTGGCAGCAGCGGAGTCACCTAGTGCAG	28000 fluorescence intensity (a.u.)
GTTCCCTTTGTATTTCACACCTTGAGATGGTGACTGATCCCGGAGTCACCTAGTGCAG	3940 fluorescence intensity (a.u.)
CAGCCATCCATCCCACCCACACGTCACCACCCGCGCATCCCGGAGTCACCTAGTGCAG	20500 fluorescence intensity (a.u.)
CCCCAATCCTCGCATGCCAACTCACCTGTGTTGCTTTTGCCGGAGTCACCTAGTGCAG	7550 fluorescence intensity (a.u.)
GCAACAGTGTTATGCAACAGTGTCATTCAGTCTCTACACACGGAGTCACCTAGTGCAG	32000 fluorescence intensity (a.u.)
TAGCAGCCAATTAGTCCACTTAATCACCCATGGATCGCGACGGAGTCACCTAGTGCAG	3490 fluorescence intensity (a.u.)

Sequence	binding signal
ACCTTCAAATGCAATTTTACAATGGATTTACCTCAAGCTACGGAGTCACCTAGTGCAG	19200 fluorescence intensity (a.u.)
CCCACGTGGGTCCCACGCTGACTCAGCCGCCACGTAGATCCGGAGTCACCTAGTGCAG	25400 fluorescence intensity (a.u.)
TAATTGTGATCAAAATTGTAACAAATGCACGGTCATTAAGCGGAGTCACCTAGTGCAG	3320 fluorescence intensity (a.u.)
CCCTACGTGCACACATCCAGCTCCATTATATAGCCATTTTCGGAGTCACCTAGTGCAG	54800 fluorescence intensity (a.u.)
GTTCGCCGTGGATTTCTTTTCTTGCGTCAGTGATACTGATCGGAGTCACCTAGTGCAG	5040 fluorescence intensity (a.u.)
GATTGATGAGGCCGCAAAGCCTGGCTGCCTGCCTGCTTCTCGGAGTCACCTAGTGCAG	54300 fluorescence intensity (a.u.)
TCAGCAGTAAAGGACAGAAGGCGAAAAGATTTGAGATCTTCGGAGTCACCTAGTGCAG	65500 fluorescence intensity (a.u.)
TTGTTTCACCGCTTACGCCACGTGCGCCGCTCAGCTGTATCGGAGTCACCTAGTGCAG	9840 fluorescence intensity (a.u.)
CATCGAGAGGCTCCCGAGCATGGCCGAGATCGCCGAGGAGCGGAGTCACCTAGTGCAG	3500 fluorescence intensity (a.u.)
CTTCTTCTTGTGATGCTTATATATGACTATGTATGTAGTGCGGAGTCACCTAGTGCAG	3940 fluorescence intensity (a.u.)
ACCCATTTTCAGTGGCAGGGTTATTGACACCACACTCACACGGAGTCACCTAGTGCAG	3140 fluorescence intensity (a.u.)
TTTTAGTATATTTATATACTTTGTGCAAGGTGACATGTACCGGAGTCACCTAGTGCAG	3440 fluorescence intensity (a.u.)
GCTGCACGGCCGCGGCGTGGCGCTGACGGCGACGGTGAGGCGGAGTCACCTAGTGCAG	5740 fluorescence intensity (a.u.)
CTTTGTCTTAGTATGGTGACTGGTTGCAAATTGATTTGGTCGGAGTCACCTAGTGCAG	3410 fluorescence intensity (a.u.)
TCGTCGACTACGTGTTGGTGTTTCATGCCGCCAAGTCGACCGGAGTCACCTAGTGCAG	5250 fluorescence intensity (a.u.)
GGAGCTGAGGAGGGACAGCGAGCCAGCGAGGGAGGTGGGGCGGAGTCACCTAGTGCAG	3160 fluorescence intensity (a.u.)
ACACTGTTCACCATGATCCACGTATATATGTGACGAAAATCGGAGTCACCTAGTGCAG	4560 fluorescence intensity (a.u.)
GTGTTCCGCAGCGGCCGGGAGACGCGCCGGCTTGTCCCCTCGGAGTCACCTAGTGCAG	42300 fluorescence intensity (a.u.)
CAACACCGCCACGTAGGCGCCACATCAGCAAAACCATCCTCGGAGTCACCTAGTGCAG	23200 fluorescence intensity (a.u.)
CTTCCCGCCGCCGCCACTGCCACGAACAGTTCGCTCACCGCGGAGTCACCTAGTGCAG	3200 fluorescence intensity (a.u.)
GTCAGGTGGCGGCGGCGGCGGTGGTGGCGGTGGAGGTGGACGGAGTCACCTAGTGCAG	5570 fluorescence intensity (a.u.)
